Assay results: paper PMC5700166
Residue numbers refer to the chain shown, from its start.

Assays:
Assay in all cases: protein-binding microarray (PBM); PBM: ~300 nM protein, 6 mM HEPES pH 7.8, 80 mM KCl, 0.5 mM EDTA, 0.5 mM EGTA, 6% glycerol, 35 ng/ul poly-dIdC, 1% milk, 1 h, room temperature; Ap Aiptasia and Nv Nematostella (sea anemones) / Co Capsaspora / Aq Amphimedon (sponge) / Dm Drosophila / Hu human; RHD is the Rel homology domain; high values mean tight binding
Conditions in all cases: dsDNA, one strand shown
[1] = biological target: T1, GST-Ap-NF-kB RHD (Exaiptasia pallida (Aiptasia), UniProt A0A913YAJ5 2-422)
T1 sequence: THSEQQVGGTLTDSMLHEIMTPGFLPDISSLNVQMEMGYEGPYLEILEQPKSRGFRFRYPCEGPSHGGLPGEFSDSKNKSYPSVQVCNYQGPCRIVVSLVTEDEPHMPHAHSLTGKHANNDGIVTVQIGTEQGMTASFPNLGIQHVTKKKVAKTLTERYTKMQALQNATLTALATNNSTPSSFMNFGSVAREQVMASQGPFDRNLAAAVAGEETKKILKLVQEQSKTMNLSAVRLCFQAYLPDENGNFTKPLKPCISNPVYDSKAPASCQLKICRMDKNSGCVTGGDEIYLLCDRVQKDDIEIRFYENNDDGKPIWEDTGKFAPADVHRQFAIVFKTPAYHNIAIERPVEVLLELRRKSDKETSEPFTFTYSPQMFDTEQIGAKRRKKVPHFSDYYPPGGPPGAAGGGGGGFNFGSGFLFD

[2] = biological target: T2, GST-Nv-NF-kB (Cys allele) (Nematostella vectensis, UniProt E5G601 2-411)
T2 sequence: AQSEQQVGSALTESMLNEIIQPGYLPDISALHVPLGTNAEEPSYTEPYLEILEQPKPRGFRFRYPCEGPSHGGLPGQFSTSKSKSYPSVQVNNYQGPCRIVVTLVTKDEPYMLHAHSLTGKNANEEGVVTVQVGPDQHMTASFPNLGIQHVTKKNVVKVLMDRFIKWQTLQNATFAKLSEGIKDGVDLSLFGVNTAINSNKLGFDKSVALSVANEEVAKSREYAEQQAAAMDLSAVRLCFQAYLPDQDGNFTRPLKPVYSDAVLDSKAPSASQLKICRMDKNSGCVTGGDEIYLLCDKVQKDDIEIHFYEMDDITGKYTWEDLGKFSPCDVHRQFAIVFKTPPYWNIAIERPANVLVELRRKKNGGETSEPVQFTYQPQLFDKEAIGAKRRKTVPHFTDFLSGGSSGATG

[3] = biological target: T3, GST-Nv-NF-kB (Ser allele) (Nematostella vectensis, UniProt A7UNT2 2-411)
T3 sequence: T2 sequence with Q21R, C66S, S207N, E215Q, V217A, E225K, A268E, D399E

[4] = biological target: T4, GST-Co-NF-kB (Capsaspora owczarzaki, UniProt F1ARL5 200-546)
T4 sequence: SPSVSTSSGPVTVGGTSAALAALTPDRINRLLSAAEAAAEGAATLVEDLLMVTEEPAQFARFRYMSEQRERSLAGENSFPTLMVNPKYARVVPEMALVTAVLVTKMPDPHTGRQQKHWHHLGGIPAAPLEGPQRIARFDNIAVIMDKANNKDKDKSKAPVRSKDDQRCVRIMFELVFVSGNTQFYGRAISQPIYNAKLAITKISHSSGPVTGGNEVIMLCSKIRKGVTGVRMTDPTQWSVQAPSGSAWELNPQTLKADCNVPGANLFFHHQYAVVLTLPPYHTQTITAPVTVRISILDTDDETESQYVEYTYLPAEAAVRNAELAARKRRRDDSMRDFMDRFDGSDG

[5] = biological target: T5, GST-Dm-Relish (Drosophila melanogaster, UniProt Q94527 99-473)
T5 sequence: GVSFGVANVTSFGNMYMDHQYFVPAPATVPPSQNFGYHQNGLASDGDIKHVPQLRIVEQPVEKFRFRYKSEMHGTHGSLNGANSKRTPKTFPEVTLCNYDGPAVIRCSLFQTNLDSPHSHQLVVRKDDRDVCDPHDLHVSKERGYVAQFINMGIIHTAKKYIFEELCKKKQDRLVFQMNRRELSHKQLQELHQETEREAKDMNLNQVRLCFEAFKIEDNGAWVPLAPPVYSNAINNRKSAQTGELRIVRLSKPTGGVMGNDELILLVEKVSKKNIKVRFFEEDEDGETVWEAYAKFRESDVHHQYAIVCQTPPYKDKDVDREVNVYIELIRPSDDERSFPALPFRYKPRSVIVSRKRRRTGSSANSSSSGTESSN

[6] = biological target: T6, GST-Aq-NF-kB (Amphimedon queenslandica, UniProt A9Y5G7 2-389)
T6 sequence: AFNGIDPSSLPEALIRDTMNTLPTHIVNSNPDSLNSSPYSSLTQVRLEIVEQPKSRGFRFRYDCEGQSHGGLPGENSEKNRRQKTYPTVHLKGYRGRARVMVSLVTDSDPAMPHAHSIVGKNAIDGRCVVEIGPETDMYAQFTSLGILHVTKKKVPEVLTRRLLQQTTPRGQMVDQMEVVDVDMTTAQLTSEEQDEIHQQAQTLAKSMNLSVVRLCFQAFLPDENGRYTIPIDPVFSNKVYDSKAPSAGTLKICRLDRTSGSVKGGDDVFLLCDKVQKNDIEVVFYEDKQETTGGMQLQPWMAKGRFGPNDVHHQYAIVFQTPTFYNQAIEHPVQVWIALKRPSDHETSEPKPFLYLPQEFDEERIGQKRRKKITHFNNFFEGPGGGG

[7] = biological target: GST-Hu-p50 (Homo sapiens, UniProt P19838 7-356)
Sequence of GST-Hu-p50 (P19838 7-356): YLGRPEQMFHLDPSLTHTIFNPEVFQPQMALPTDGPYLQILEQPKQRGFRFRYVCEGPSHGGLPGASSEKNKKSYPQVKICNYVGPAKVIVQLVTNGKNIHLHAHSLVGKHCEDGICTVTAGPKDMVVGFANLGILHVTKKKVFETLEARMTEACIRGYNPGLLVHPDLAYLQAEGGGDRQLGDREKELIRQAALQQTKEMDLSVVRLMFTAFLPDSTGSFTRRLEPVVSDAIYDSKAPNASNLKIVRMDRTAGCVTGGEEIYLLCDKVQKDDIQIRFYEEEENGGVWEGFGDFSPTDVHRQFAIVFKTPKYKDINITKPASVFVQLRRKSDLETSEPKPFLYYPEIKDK

Sequence	binding signal [1]	binding signal [2]	binding signal [3]	binding signal [4]	binding signal [5]	binding signal [6]	binding signal [7]
CCGATTAACATCATATTCCCCCATGATGTTAATCGGGTCTTGATTCGCTTGACGCTGCTG	6.56 z-score	7.4 z-score	7.13 z-score	8.84 z-score	3.91 z-score	5.97 z-score	6.3 z-score
CCGATTAACATCAGGGGAATTAATGATGTTAATCGGGTCTTGATTCGCTTGACGCTGCTG	6.97 z-score	9.44 z-score	10.2 z-score	7.92 z-score	7.21 z-score	6.31 z-score	6.52 z-score
CCGATTAACATCAGAAGTCCCCCTGATGTTAATCGGGTCTTGATTCGCTTGACGCTGCTG	7.95 z-score	7.32 z-score	–	5.95 z-score	7.74 z-score	6.54 z-score	6.36 z-score
CCGATTAACATCAAGGGACTTTCTGATGTTAATCGGGTCTTGATTCGCTTGACGCTGCTG	7.14 z-score	9.44 z-score	8.36 z-score	–	7.3 z-score	7.13 z-score	5.98 z-score
CCGATTAACATCAGGAAGGTCCCTGATGTTAATCGGGTCTTGATTCGCTTGACGCTGCTG	3.51 z-score	2.97 z-score	1.09 z-score	–	1.64 z-score	5.37 z-score	2.52 z-score
CCGATTAACATCAGGGGCTTTACTGATGTTAATCGGGTCTTGATTCGCTTGACGCTGCTG	4.24 z-score	5.11 z-score	3.48 z-score	–	7.41 z-score	5.73 z-score	4.83 z-score
CCGATTAACATCAGGGTTTCACCTGATGTTAATCGGGTCTTGATTCGCTTGACGCTGCTG	1.51 z-score	1.95 z-score	1.23 z-score	–	5.71 z-score	3.71 z-score	2.5 z-score
CCGATTAACATCAGGAAAGCACCTGATGTTAATCGGGTCTTGATTCGCTTGACGCTGCTG	2.85 z-score	4.19 z-score	2.69 z-score	–	6.13 z-score	5.89 z-score	4.74 z-score
CCGATTAACATCAGGGACTTCACTGATGTTAATCGGGTCTTGATTCGCTTGACGCTGCTG	3.82 z-score	4.27 z-score	4.08 z-score	–	7.9 z-score	5.14 z-score	4.12 z-score
CCGATTAACATCAGGGACATACCTGATGTTAATCGGGTCTTGATTCGCTTGACGCTGCTG	2.52 z-score	3.64 z-score	1.01 z-score	–	3.64 z-score	5.64 z-score	2.14 z-score
CCGATTAACATCAAAGAAGTCCCTGATGTTAATCGGGTCTTGATTCGCTTGACGCTGCTG	5.78 z-score	6.68 z-score	6.97 z-score	–	5.18 z-score	5.56 z-score	5.29 z-score
CCGATTAACATCAGGAAACCACCTGATGTTAATCGGGTCTTGATTCGCTTGACGCTGCTG	4.41 z-score	4.04 z-score	3.92 z-score	–	7.57 z-score	6.62 z-score	6.09 z-score
CCGATTAACATCACGGGGTTTTCTGATGTTAATCGGGTCTTGATTCGCTTGACGCTGCTG	6.68 z-score	6.13 z-score	–	2.98 z-score	8.05 z-score	5.9 z-score	5.61 z-score
CCGATTAACATCACGGTAATTCCTGATGTTAATCGGGTCTTGATTCGCTTGACGCTGCTG	1.42 z-score	2.05 z-score	2.65 z-score	–	5.3 z-score	4.04 z-score	1.7 z-score
CCGATTAACATCACACTCCCCCCTGATGTTAATCGGGTCTTGATTCGCTTGACGCTGCTG	5.44 z-score	4.08 z-score	–	6.07 z-score	3.37 z-score	3.93 z-score	5.38 z-score
CCGATTAACATCACGGAATTCCCTGATGTTAATCGGGTCTTGATTCGCTTGACGCTGCTG	6.01 z-score	6.74 z-score	–	3.4 z-score	7.05 z-score	7.07 z-score	4.62 z-score
CCGATTAACATCAGGGAGGTACCTGATGTTAATCGGGTCTTGATTCGCTTGACGCTGCTG	3.34 z-score	2.59 z-score	2.93 z-score	–	5.13 z-score	3.92 z-score	2.03 z-score
CCGATTAACATCAGGAAAGTCCCTGATGTTAATCGGGTCTTGATTCGCTTGACGCTGCTG	7.69 z-score	10.6 z-score	8.2 z-score	–	8.43 z-score	9.81 z-score	7.09 z-score
CCGATTAACATCAAAAAACCCCATGATGTTAATCGGGTCTTGATTCGCTTGACGCTGCTG	6.53 z-score	7.08 z-score	–	2.59 z-score	9.52 z-score	6.77 z-score	6.62 z-score
CCGATTAACATCAAGGTGTTTCCTGATGTTAATCGGGTCTTGATTCGCTTGACGCTGCTG	1.56 z-score	1.48 z-score	1.39 z-score	–	1.91 z-score	2.48 z-score	3.43 z-score
CCGATTAACATCAGGAGAGTACCTGATGTTAATCGGGTCTTGATTCGCTTGACGCTGCTG	1.28 z-score	2.32 z-score	3.99 z-score	–	2.54 z-score	3.47 z-score	2.62 z-score
CCGATTAACATCAGGGTTTTTAGTGATGTTAATCGGGTCTTGATTCGCTTGACGCTGCTG	2.02 z-score	1.3 z-score	2.09 z-score	–	2.9 z-score	2.58 z-score	1.99 z-score
CCGATTAACATCAGGGATTTCACTGATGTTAATCGGGTCTTGATTCGCTTGACGCTGCTG	2.71 z-score	2.33 z-score	1.49 z-score	–	6.3 z-score	4.19 z-score	2.38 z-score
CCGATTAACATCACGAAAGTCCCTGATGTTAATCGGGTCTTGATTCGCTTGACGCTGCTG	6.26 z-score	6.77 z-score	7.54 z-score	–	5.86 z-score	5.78 z-score	5.45 z-score
CCGATTAACATCAGGGTACTACCTGATGTTAATCGGGTCTTGATTCGCTTGACGCTGCTG	2.34 z-score	1.63 z-score	2.2 z-score	–	1.62 z-score	4.13 z-score	1.43 z-score
CCGATTAACATCAGGGACTTTACTGATGTTAATCGGGTCTTGATTCGCTTGACGCTGCTG	5.17 z-score	6.47 z-score	6.59 z-score	–	7.99 z-score	6.61 z-score	5.06 z-score
